Rows were chosen to be rich in hits. Some 7.1% of all compounds tested hit in one or more screens of this group.
Pyk2 oligo antag – blocks oligomerization of human Pyk2 in cells; AID 1347419; z-score (the deposit names both 25 µM and 10 µM); Q293 cells, Pyk2 FERM NanoBiT luminescence; active compounds read low; Q14289; actives 0.83% (n = 99,000);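 active = Z-score of -3 or lower, scaled per plate to the spread of control and sample wells; inactive = z-score above -3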;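 note: negative z-score means lost luminescence so less FERM oligomerization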
Target sequence (Q14289 whole entry, looked up): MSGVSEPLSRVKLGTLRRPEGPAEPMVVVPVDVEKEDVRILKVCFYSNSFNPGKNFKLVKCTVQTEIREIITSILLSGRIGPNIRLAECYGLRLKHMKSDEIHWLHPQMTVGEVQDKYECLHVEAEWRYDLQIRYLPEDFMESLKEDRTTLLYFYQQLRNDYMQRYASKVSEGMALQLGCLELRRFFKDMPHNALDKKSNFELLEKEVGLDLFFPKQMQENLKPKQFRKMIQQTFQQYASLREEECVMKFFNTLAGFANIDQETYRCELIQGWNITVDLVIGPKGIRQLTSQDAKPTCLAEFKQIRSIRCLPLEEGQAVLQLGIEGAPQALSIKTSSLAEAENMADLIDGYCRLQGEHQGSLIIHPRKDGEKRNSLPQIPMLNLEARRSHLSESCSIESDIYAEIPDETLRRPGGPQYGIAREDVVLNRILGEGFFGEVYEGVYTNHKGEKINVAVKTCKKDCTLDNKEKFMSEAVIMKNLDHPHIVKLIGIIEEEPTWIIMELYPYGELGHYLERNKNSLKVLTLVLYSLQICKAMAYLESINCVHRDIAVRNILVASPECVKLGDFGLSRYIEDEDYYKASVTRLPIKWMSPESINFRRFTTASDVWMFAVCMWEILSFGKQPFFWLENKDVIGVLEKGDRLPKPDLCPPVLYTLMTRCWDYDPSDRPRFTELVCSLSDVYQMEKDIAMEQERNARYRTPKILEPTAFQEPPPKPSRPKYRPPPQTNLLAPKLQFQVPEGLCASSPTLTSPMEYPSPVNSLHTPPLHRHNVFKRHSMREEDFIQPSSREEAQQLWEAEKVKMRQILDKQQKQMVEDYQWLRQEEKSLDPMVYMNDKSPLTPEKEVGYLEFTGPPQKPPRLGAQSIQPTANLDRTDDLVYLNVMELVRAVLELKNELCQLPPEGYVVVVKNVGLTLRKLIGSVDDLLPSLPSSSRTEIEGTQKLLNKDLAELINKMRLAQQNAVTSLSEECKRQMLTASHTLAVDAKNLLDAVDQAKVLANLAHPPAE
Cav3 T inh – inhibitors of human Cav3.2 T-type calcium channel; Cav3.2-expressing cells, Fluo-4 calcium fluorescence FDSS; active compounds read low; O95180; actives 4% (n = 100,000); B-score at 10 µM;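 active = single-dose well whose peak fluorescence ratio is a statistical outlier from its plate by either plate-standardised score or position-corrected B-score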
M1 antag – blocks the rat M1 muscarinic receptor response to acetylcholine; B-score at 10 µM; P08482; actives 3.4% (n = 64,000); CHO-M1 cells, Fluo-4 calcium, ACh EC80 antagonist mode; active compounds read low;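 active = calcium fluorescence response, raw or row-and-column corrected B-score, differing from the plate sample mean either way at a set confidence level, mostly lower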
M1 agonist – agonists of M1 muscarinic receptor | B-score at 10 µM | AID 626 | CHO-M1 cells, Fluo-4 calcium fluorescence, agonist mode; active compounds read high | actives 3% (n = 64,000);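 active = fluorescence rise, raw or as B-score row- and column-corrected plate score, outside the 99.7% band of its plate's samples, either direction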
Hits are given with their value; i = inactive; nt = not tested or not shown.

SMILES	Pyk2 oligo antag	Cav3 T inh	M1 antag	M1 agonist
NC(=O)SCC(=O)Nc1cccc(Cl)c1	i	-5.4	i	i
CCOC(=O)C[C@H]1c2cc(F)ccc2S(=O)(=O)N1C1CCCC1	nt	i	nt	nt
Cc1ccc(-n2c(C)cc(/C=N/NC(=O)CN(c3ccc(C)cc3C)S(C)(=O)=O)c2C)cc1	i	-8.44	nt	nt
O=[N+]([O-])c1ccc(N2CCC(=NOCc3ccc(Cl)cc3)CC2)cc1	i	-5.71	nt	nt
C/C=C1\COC(C(=O)NCc2cccc(OC)c2OC)(C(F)(F)F)C=C1C=C1CCCCC1 (centres undefined)	nt	-4.2	nt	nt
Oc1c(Cl)cc(Cl)cc1/C=N/c1nccs1	i	-9.33	nt	nt
COc1ccc(NC(=O)c2c(OC)cccc2OC)c(OC)c1	-4.4	i	i	i
CC(CN1CCN(C)CC1)OC(=O)c1ccccc1 (centres undefined)	i	i	nt	nt
CCN(CC)C(=O)c1[nH]cnc1C(=O)N[C@@H](CC(C)C)C(=O)OCc1ccccc1	nt	i	nt	nt
C#CCCOC(=O)N1C2=NC(C(=O)OC)=C(C(=O)OC)[C@@H]3N(CC=C)c4ccccc4[C@]23C[C@H]1C(=O)OC	nt	i	nt	nt
Cn1nnnc1SCC(=O)NC1CCCCC1	i	i	i	i
CCc1ccccc1NC(=O)c1cc2sccc2n1C	nt	-2.43	i	i
CCCCOCCCNc1ncnc2c1[nH]c1ccccc12	i	-4.68	nt	nt
Cc1cccc(Cn2c(SCCN3CCCCC3)nc3c2c(=O)[nH]c(=O)n3C)c1	nt	i	-3.6	i
Cc1cccc(-c2nc(CN3CCCC(C(=O)NC4CCCCC4)C3)c(C)o2)c1 (centres undefined)	i	-5.08	i	i
CCN(CC)Cc1c[nH]c2c(C(=O)OC)cccc12	nt	i	i	i
Cc1nc(Nc2ccc(F)cc2)[nH]c(=O)c1CCC(C)C	i	-5.55	i	i
Cc1nc(SCC(=O)NCc2ccc3c(c2)OCO3)c(C#N)c2c1CCCC2	i	-4	i	i
Cc1c(NC(=O)c2ccc(F)c(S(=O)(=O)N3CCOCC3)c2)c(=O)n(-c2ccccc2)n1C	i	i	nt	nt
COc1ccc(N(C(=O)Cn2cnc3ccccc32)C(C(=O)NC2CCCCC2)c2ccccc2)cc1 (centres undefined)	i	-3.5	nt	nt
COCOc1ccc(C=O)c(OCOC)c1	nt	i	nt	nt
N#CC1=C2SCC(O)(c3ccccc3)N2C(=O)CC1c1ccccc1F (centres undefined)	-3.05	i	nt	nt
CCOC(=O)c1[nH]c2cc3c(cc2c1CCCN1C(=O)c2ccccc2C1=O)OCCO3	i	i	i	i
CCCCC1=CC2=C(c3ccco3)C(=O)C(C)(OC(=O)c3ccc(OC)cc3)C(=O)C2=CN1C1CCCCC1 (centres undefined)	nt	i	nt	nt
COC(=O)C1=C(C)NC2=C(C(=O)CCC2)C1c1cn(Cc2ccc(Cl)cc2Cl)nc1-c1ccccc1 (centres undefined)	i	-7.3	nt	nt
SMILES	Pyk2 oligo antag	Cav3 T inh	M1 antag	M1 agonist
Cc1cc(C)cc(SCc2noc(C(=O)NCCCN3CCOCC3)c2C(=O)NCCCN2CCOCC2)c1	nt	i	nt	nt
CCOC(=O)CSc1nc(N)c(C(=O)Nc2ccc(N(C)C)cc2)s1	i	i	i	i
CC(=O)Nc1cccc(-c2nnc(SCc3ccccc3C#N)n2C)c1	i	i	i	i
CCc1ccc(-c2nc(CN3CCC(C(=O)NCCc4ccc(OC)c(OC)c4)CC3)c(C)o2)cc1	i	i	i	i
Cn1c(=O)c(C(=O)CCl)c(N)n(CC2CC2)c1=O	nt	i	nt	nt
CS(=O)(=O)N(CC(=O)Nc1cc(Cl)ccc1Cl)c1ccccc1Cl	i	-4.7	nt	nt
CCCn1cc(SCC(=O)NCc2ccc3c(c2)OCO3)c2ccccc21	nt	i	nt	nt
CCOC(=O)c1ccc(Oc2nc(NC(C)(C)C)nc(N(C)C)n2)cc1	i	-7.11	i	i
COc1cccc(C(=O)OCCN2CCCCC2)c1	i	-9.4	nt	nt
CC#CCN1c2ccccc2[C@]23C[C@@H](C(=O)OC)N(C(=O)c4ccco4)C2=NC(C(=O)OC)=C(C(=O)OC)[C@H]13	nt	i	nt	nt
COc1ccccc1CNC(=O)C1CCN(Cc2nc(-c3cccc(Cl)c3)oc2C)CC1	i	-5.83	i	i
COc1ccc2[nH]c3nc(SCc4nnc(-c5ccc(C)cc5)o4)nnc3c2c1	i	i	i	i
COc1ccccc1NS(=O)(=O)c1cc([N+](=O)[O-])ccc1N/N=C/c1c(C)[nH]c2ccccc12	-3.1	i	nt	nt
CCOC(=O)C(C)S(=O)(=O)c1ccc(C(F)(F)F)cn1 (centres undefined)	i	i	nt	nt
Cc1ccc(/C=C2\SC(=S)N(c3c(C)n(C)n(-c4ccccc4)c3=O)C2=O)cc1	i	-5.02	nt	nt
CCCCC(=O)Nc1cccc(-c2nc3ncccc3o2)c1	i	i	i	i
COc1cc(C(=O)NCC(=O)N/N=C(/C)c2cccs2)cc(OC)c1OC	i	nt	nt	nt
Cc1cc(C)nc(SCc2nnc(SCC(=O)Nc3ccc(C)c(C)c3)n2Cc2ccco2)n1	i	-8	i	i
Cc1cc(NC(=O)CCNS(=O)(=O)c2cc(Br)cnc2N)ccc1Br	i	-5	nt	nt
COc1cccc(CNS(=O)(=O)c2cccc(S(=O)(=O)N3CCOCC3)c2)c1	i	i	nt	nt
CCN(CCO)Cc1cc(=O)oc2c(C)c(C)ccc12	i	i	i	i

Source: PubChem BioAssay (several laboratories)
